From the supplement of paper PMC6555819

Assays:
Assay in all cases: PBM binding z-score (relative to random genomic background probes); higher = stronger binding; sequences stand for … in GC…GCGATTGACAGCGTAGAATGAAGG
[1] = test system: FXR:RXRa (NR concentration 270 nM, RXRa partner concentration 90 nM)
Summary of the method: (§1)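 Probes were double-stranded and carried 34-nt variable regions with direct-repeat seeds, single-nucleotide variants, half-site ablations and random human genomic background sequences, printed on custom Agilent 4×180K protein-binding microarrays. Arrays were incubated 1 h with ligand-free nuclear receptor dimers in PBS pH 7.4, 2% milk, 0.02% Triton X-100, 1 mM DTT, 0.2 mg/mL BSA and 0.4 mg/ml salmon testes DNA. Antibodies against each partner (one per run) detected binding, and scanned fluorescence was regression-normalized. Binding z-scores use the random background probes as reference.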

[2] = test system: LXRa:RXRa (NR concentration 270 nM, RXRa partner concentration 90 nM)
Summary of the method: as §1

[3] = test system: LXRa homodimer (NR concentration 270 nM)
Summary of the method: as §1

[4] = test system: LXRb:RXRa (NR concentration 270 nM, RXRa partner concentration 90 nM)
Summary of the method: as §1

[5] = test system: LXRb homodimer (NR concentration 270 nM)
Summary of the method: as §1

[6] = test system: PPARa:RXRa (NR concentration 270 nM, RXRa partner concentration 90 nM)
Summary of the method: as §1

[7] = test system: PPARg:RXRa (NR concentration 180 nM, RXRa partner concentration 90 nM)
Summary of the method: as §1

[8] = test system: PPARg:RXRa 270nM:90nM, anti-RXR (NR concentration 270 nM, RXRa partner concentration 90 nM)
Summary of the method: as §1

[9] = test system: PPARg:RXRa 30nM:10nM, anti-RXR (NR concentration 30 nM, RXRa partner concentration 10 nM)
Summary of the method: as §1

[10] = test system: PPARg:RXRa 90nM:30nM, anti-RXR (NR concentration 90 nM, RXRa partner concentration 30 nM)
Summary of the method: as §1

| Sequence | PBM binding z-score [1] | PBM binding z-score [2] | PBM binding z-score [3] | PBM binding z-score [4] | PBM binding z-score [5] | PBM binding z-score [6] | PBM binding z-score [7] | PBM binding z-score [8] | PBM binding z-score [9] | PBM binding z-score [10] |
| --- | --- | --- | --- | --- | --- | --- | --- | --- | --- | --- |
| CGAACTAGGTCACCCGGACAGTGAAGAGGTTGGA | 3.91 | 2.15 | 0.102 | 1.65 | 0.00893 | 4.76 | 8.61 | 6.77 | 4.46 | 6.25 |
| GCTGCTAGGTCAGGTTGGTCTGCTAACGGGTACG | 1.17 | 0.795 | -0.237 | 0.627 | -0.557 | 1.4 | 0.225 | 0.854 | -0.545 | 0.295 |
| AACGAAAGGTCGACGAGGTGAGTATACACCGTTT | 4.99 | 3.68 | 0.231 | 2.9 | 0.0317 | 4.82 | 3.19 | 3.42 | 1.02 | 2.48 |
| AATACAGGGTCACTAGGCCAGAGTGGGTACGAAT | 5.94 | 5.03 | 0.964 | 3.77 | 0.863 | 5.69 | 8.11 | 6.63 | 3.08 | 5.4 |
| ATCTCTAGGTAAAGTTCATTGAAAGATCGATAGA | 2.67 | 3.78 | 4.69 | 2.63 | 1.81 | 3.5 | 4.69 | 5.51 | 3.5 | 5.54 |
| GCTGCTAGGTCAACTGATGGTCAGCTAAAGCTCG | 4.31 | 3.05 | 0.34 | 2.04 | -0.115 | 3.63 | 2.88 | 3.35 | 0.939 | 2.08 |
| CCTACTGGGCCATTCAGAGGACATTGATCATATG | -0.067 | -0.34 | 0.339 | -0.405 | -0.12 | 0.0535 | 0.784 | 0.44 | -0.132 | -0.17 |
| TAGCCTAGGTCAGATCGGGGCAGTATACGCTATA | 3.05 | 1.42 | -0.378 | 1.22 | 0.212 | 1.93 | 0.989 | 1.43 | 0.0966 | 0.842 |
| TCTGCTAGGTCAGTTGGGCAGCTAACGAGCTGCC | 0.934 | 0.385 | -0.629 | 0.223 | 0.28 | 1.12 | 0.0296 | 1.52 | 0.946 | 1.17 |
| TCTAGGAGGACACGAAGGTCAGAGCTTTCCAGAG | 1.27 | 0.762 | 0.19 | 0.856 | -0.833 | 2.05 | 0.882 | 2.09 | 2.49 | 2.5 |
| AATACAGGGTCACTGGGCCAGAGTAGGTACGAAT | 6.75 | 5.6 | 1.01 | 4.21 | 0.418 | 6.23 | 8.71 | 6.98 | 3.69 | 5.91 |
| ATATGGAGGTTAGCTGGGGTCATTCAGACTAGGC | 5.58 | 6.45 | 4.02 | 5.67 | 1.51 | 5.04 | 3.15 | 3.77 | 1.68 | 2.72 |
